From the supplement of paper PMC6555819 come the findings set out here.

The test has as its system LXRb homodimer (NR concentration 270 nM). The test is described as follows: PBM binding z-score (relative to random genomic background probes); higher = stronger binding; sequences stand for … in GC…GCGATTGACAGCGTAGAATGAAGG
The essentials: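 Each nuclear receptor dimer, without ligand, was incubated for 1 h on custom Agilent 4×180K protein-binding microarrays. Binding was detected with antibodies against each partner (one per run), and scanned fluorescence was regression-normalized. The binding z-scores are referenced to random human genomic background probes.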
CCAGACAGGAGAGAAGGTAACTCAGCCTCGATTA came in with a PBM binding z-score of 0.0914.

CGTCAAAGTTCAAGGTAACGTACCAGAAAGCAGC yielded a PBM binding z-score of 1.03.

TCTAGTTGGTCACGGAAGTCACACACGACGGGTA: the PBM binding z-score worked out at 0.323.

The sequence ATATGTAGGTTATCGGTTCATTCAGTTTGCGCAT returned a PBM binding z-score of 1.17.

Take CCTAGCAGGCCAATGTGGGTCACTCAAGGCTTGA: the PBM binding z-score is -1.16.

Regarding TCATATAGGTAATACAGGTGAAAGTTGGCATCTA, the PBM binding z-score stood at 0.359.

Turning to GCTAGCATGCCATTTGGGTCACTCAATGACGGGC, the PBM binding z-score is -0.628.

With CGTCAAAGTTCAAGGTAACGTTACAGAAAGCAGC, the PBM binding z-score is 1.12.

Turning to CCTTACGGGTCAAGGTTATAGCACGGGTGGTACG, the PBM binding z-score worked out at 0.019.

As for CGAACTAGGGCATCCAGGACAGTGAATACATTGA, the PBM binding z-score was -0.651.

Take TTATCAAGGTGAAGGTCGTTGATCCCTCTGTAGA: the PBM binding z-score is -0.0841.

In the case of CCAGACAGGTGAAATGTAACTCAGTCTGGTACGC, the PBM binding z-score turned out to be 0.0964.

The sequence GATTCAGGGTCAAGGCCAGAGTACGCGTATTGAT registered a PBM binding z-score of 0.317.

As to CGTCCAAGGTCAATGCTAGGTAAGTGAAAGCATT, the PBM binding z-score is 0.552.

Turning to CTCGAAAGGTCGTGCTCAGGTGACTATACCAAAC, the PBM binding z-score turned out to be 0.323.

Regarding GCTGCTAGGTCCGGTTGGTCAGCTAACGGGTACG, the PBM binding z-score is -0.916.

TTACCAAGGTGAGCTGAGGTCGTTGACCCAACTC had a PBM binding z-score of -0.784.

For TCTATTAGTTGACGGGCAACCGACGAGTCCGTTT, the PBM binding z-score was 0.493.

Sequence TTACCAAGGTGAACGTCGTTGATCCCTCTGTAGA displayed a PBM binding z-score of -0.681.

With GCTATTAGTCGAAAGGGCAACCGAATGATTCTCG, the PBM binding z-score was -0.262.

Regarding CCTAGCAGGCTAGGGTCACTCAAGCATTTCGCTT, the PBM binding z-score is -0.881.

CGTCCAAGGTCAAAAGTCAGTGAAGAGATGACGG gave a PBM binding z-score of 1.42.
